Assay results taken from PubChem BioAssay (NCI).
The panel holds about 79,000 compounds, 15% with a hit somewhere; the sample as a whole holds those more often. The source made the active and inactive calls. Rule as the data show it: active = growth inhibition above about 70%; inactive = the rest.

Assays:
[1] = NCI Yeast Anticancer Drug Screen. Data for the rad50 strain (AID 155);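 also: 0% = growth of vehicle-only cultures of the same strain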; details: S. cerevisiae rad50 strain growth inhibition; at 50.0 µM; hits give high values
Procedure, shortened: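 Vehicle-treated cultures provide the reference for the growth inhibition reported for compound-exposed, repair-deficient yeast.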

[2] = NCI Yeast Anticancer Drug Screen. Data for the mec2-1 strain (AID 157); details: S. cerevisiae mec2-1 strain, at 50.0 µM, hits give high values
Procedure, shortened: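 Mutant yeast (mec2-1) grown with compound; growth inhibition relative to vehicle control reported.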

[3] = NCI Yeast Anticancer Drug Screen. Data for the sgs1 mgt1 strain (AID 161);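 also: 0% = growth of cultures given vehicle only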; details: S. cerevisiae sgs1 mgt1 strain, at 50.0 µM, hits give high values
Procedure, shortened: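 Percent growth inhibition was derived by comparing compound-exposed mutant yeast with vehicle-exposed cultures. The strain carries alterations in DNA damage repair.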

[4] = NCI Yeast Anticancer Drug Screen. Data for the cln2 rad14 strain (AID 165);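 also: 0% = growth equal to vehicle treated cultures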; details: S. cerevisiae cln2 rad14 strain, at 50.0 µM, hits give high values
Procedure, shortened: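 Readout is yeast growth inhibition versus vehicle-treated controls, using a strain with cln2 and rad14 alterations exposed to compound.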

[5] = NCI Yeast Anticancer Drug Screen. Data for the bub3 strain (AID 167); details: S. cerevisiae bub3 mutant strain, at 50.0 µM, hits give high values
Procedure, shortened: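 Mutant yeast screening strain plus compound; vehicle-treated cultures serve as the 0% inhibition reference.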

[6] = NCI Yeast Anticancer Drug Screen. Data for the mlh1 rad18 strain (AID 175); details: S. cerevisiae mlh1 rad18 strain growth inhibition; at 50.0 µM; hits give high values
Procedure, shortened: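 Genetically defined yeast (DNA repair-deficient) exposed to compounds; growth inhibition determined relative to vehicle.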

Measured: growth inhibition

COc1c2ccoc2c(S(=O)(=O)Nc2ccc(Cl)cc2)c2oc(C)cc(=O)c12
inactive: [1] 4.7% | [2] -29.9% | [3] -13.9% | [4] -8.15% | [5] -11.8% | [6] -24.8%

CCCCCCCCCCCCC/C=C/CC(CC(=O)Nc1ccc(-n2c(=O)cc(C)n2C)cc1)C(=O)O (stereo unspecified)
inactive: [1] 3.75% | [2] -24.1% | [3] 13.1% | [4] 21.2% | [5] 20.6% | [6] 5.65%

CC1(C)OC2C(=O)O[C@H](CO)C2O1 (stereo partly specified)
inactive: [1] -2.7% | [2] 9.5% | [3] -2.9% | [4] 24.6% | [5] 7.3% | [6] 16.4%

CCCCCC(N)C(=O)O (stereo unspecified)
inactive: [1] 1.7% | [2] 6% | [3] -14.5% | [4] -22.1% | [5] -2.35% | [6] -17.9%

Cc1cc(C)nc(Nc2nc3ccc([N+](=O)[O-])cc3[nH]2)n1
inactive: [1] 0.5% | [2] -5.3% | [3] 5.5% | [4] -7.4% | [5] -5.05% | [6] -4.85%

CCN(C(=O)/C=C/c1ccccc1)C1CCCCC1
inactive: [1] 17.2% | [2] 27.9% | [3] 53.2% | [4] 47.2% | [5] 35.5% | [6] 48.5%

CC(=C/c1ccccc1)/C=C1/NC(=S)N(CN2CCCCCC2)C1=O
inactive: [1] 5.15% | [2] -22.1% | [3] 19.9% | [4] -10.2% | [5] -9.75% | [6] -14.8%

CCOC(=O)c1cn(C)c2c1C(O)=C(C(=O)OC)CC(=O)N2
inactive: [1] 4.5% | [2] 1.1% | [3] -14.2% | [4] 7.2% | [5] -12.6% | [6] -26.8%

O=[N+]([O-])c1ccc(CCn2cnc3c(N(CCO)CCO)ncnc32)cc1
inactive: [1] -7.85% | [2] -0.9% | [3] 3.6% | [4] -54.3% | [5] 6.95% | [6] -14.3%

O=C(COc1ccccc1)OC1CCCCC1C1CCCCC1 (stereo unspecified)
inactive: [1] 13.2% | [2] 13% | [3] 4.05% | [4] 21.5% | [5] 2.6% | [6] 14.2%

CCCCCCCCN1CSC(=S)N(c2ccc3[nH]c(=S)sc3c2)C1
inactive: [1] 48.9% | [2] 17.6% | [3] 34% | [4] 27.9% | [5] 5.2% | [6] 35.5%

CC(=O)OCC1C(=O)OCC1C(=O)N1Cc2cc3ccccc3nc2C1 (stereo unspecified)
inactive: [1] -10.6% | [2] -1.55% | [3] 13.7% | [4] -18.9% | [5] 31.2% | [6] -9.85%

c1ccc2c3c(ccc2c1)OCCOCCOc1ccc2ccccc2c1-3
active: [1] 76.7% | [2] 84.8% | [3] 76.5% | [5] 91.9% | [6] 86%
inactive: [4] 8.5%

C=CCOC(=O)C(C)OC(=O)OCC (stereo unspecified)
inactive: [1] 9.2% | [2] 10.7% | [3] 6.85% | [4] 8.1% | [5] -2.1% | [6] 7.15%

Cc1cc2[nH]c3c(C#N)c4c(c(=O)n3c2cc1C)CCCC4
inactive: [1] 10.1% | [2] 18.5% | [3] -7% | [4] 2.75% | [5] -5.85% | [6] -22.1%

O=NN(C(=O)NCCCl)c1[nH]c(=O)ncc1Br
inactive: [1] -8.6% | [2] -13.7% | [3] -16% | [4] -25.4% | [5] -7.95% | [6] -6.7%

Cc1ccc(N=NC2=C3Sc4ccccc4N=C2N(c2ccc(Br)cc2)C(=S)N3c2ccc(Cl)cc2)cc1
inactive: [1] -8.6% | [2] -3.35% | [3] -21.4% | [4] 18.9% | [5] -3.4% | [6] 1.05%

C(/C=C/C=C/Nc1ccc(N=Nc2ccccc2)cc1)=Nc1ccc(N=Nc2ccccc2)cc1
inactive: [1] -32.8% | [2] -38% | [3] -26.3% | [4] -1.65% | [5] -25.8% | [6] -30%

O=C1C[C@@]23CCC4(CC2=CCC[C@H]3O1)OCCO4
inactive: [1] -16.9% | [2] -19.6% | [3] 3.2% | [4] 14.7% | [5] 17.5% | [6] -12.3%

CC(=O)Nc1ccc(C)cc1[N+](=O)[O-]
inactive: [1] -29.6% | [2] 1.15% | [3] -29.2% | [4] -29.9% | [5] -42.5% | [6] -43.2%

CCOc1ccc(C(C)(C)c2cc3c(cc2OC)OCO3)cc1
inactive: [1] -16.2% | [2] -27.8% | [3] -39.9% | [4] -24.8% | [5] -21.9% | [6] -6.45%

Nc1nc(N)c2nc3c(nc2n1)C(=O)N(c1ccc(C(=O)O)cc1)C3
inactive: [1] 1.55% | [2] 34.9% | [3] 27.9% | [4] -2.8% | [5] 32.1% | [6] 23.2%

CCOC(=O)NC(=S)Nc1cn(C)cc1[N+](=O)[O-]
inactive: [1] 3.2% | [2] -5.9% | [3] 8.8% | [4] 1.9% | [5] 3.65% | [6] 11.7%

COc1c(C)c2c(c(C)c1Cl)Oc1c(C=O)c(O)c(Cl)c(C)c1C(=O)O2
inactive: [1] 55% | [2] 25.4% | [3] 44.9% | [4] 23.6% | [5] 29.4% | [6] 54.4%

CC(=O)C(c1ccccc1)S(=O)(=O)c1ccc(C)cc1 (stereo unspecified)
inactive: [1] 13.8% | [2] -18.4% | [3] -11.7% | [4] -42.4% | [5] 24.9% | [6] -1.5%

NC(=O)CS(=O)Cc1cccc(Br)c1 (stereo unspecified)
inactive: [1] -13.9% | [2] -11.2% | [3] -17.6% | [4] 7.35% | [5] -1.5% | [6] 6.5%

CC(C)(C)N(OC(=O)c1ccccc1)C(=O)c1ccccc1
inactive: [1] 3.25% | [2] 4.35% | [3] 0.4% | [4] 5.45% | [5] 0.6% | [6] 14.4%

c1ccc2cc(N3CCOCC3)ccc2c1
inactive: [1] -19.1% | [2] -27.4% | [3] -7.3% | [4] -19.9% | [5] -22.8% | [6] 2.3%

O=C(O)c1c[nH]c2c([N+](=O)[O-])cccc2c1=O
inactive: [1] 40.4% | [2] 16.5% | [3] 30.7% | [4] 8.5% | [5] 13.6% | [6] 28.4%

Cc1cc2c(C)nn(Cc3ccc(Cl)cc3)c2c(C#N)c1C
inactive: [1] 25.4% | [2] -8.85% | [3] 15.6% | [4] 2.85% | [5] 22.1% | [6] 18.9%

O=C(O)c1cc(C2CC2)nc2ccc(Br)cc12
inactive: [1] 13.6% | [2] 1.7% | [3] 2.2% | [4] 6.55% | [5] -5.6% | [6] 19.8%

O=C1CC(c2ccccc2)=NCCN1
inactive: [1] -9.2% | [2] 16.2% | [3] 11.9% | [4] -3.55% | [5] -19.4% | [6] -7.25%

Cc1ccc(N=C=O)cc1N1C(=O)N(c2cc(N=C=O)ccc2C)C1=O
inactive: [1] -41.5% | [2] -55% | [3] -48% | [4] -139% | [5] -10.5% | [6] -60.4%

O=C(O)c1cccc(Sc2ccccc2)c1
inactive: [1] -0.05% | [2] 9.25% | [3] 8.25% | [4] -0.85% | [5] -18.9% | [6] 16.6%

O=[N+]([O-])c1ccc(Cl)c(OCCCBr)c1
active: [6] 70.3%
inactive: [1] 10.3% | [2] 39.5% | [3] 48.6% | [4] 14.9% | [5] 57.2%

O=C1C(=Cc2ccccc2)C(=O)c2ccccc21
inactive: [1] 2.55% | [2] 25.6% | [3] 8.65% | [4] -17.6% | [5] 24.7% | [6] 9.3%

O=C1c2ccccc2C(O)(c2ccc(O)cc2)c2ccccc21
inactive: [1] -3.25% | [2] 0.1% | [3] -0.95% | [4] -0.3% | [5] 6.1% | [6] 6.2%

COc1ccc(C(C)=O)cc1CCCOC(C)=O
inactive: [1] -0.7% | [2] -1.35% | [3] -7.5% | [4] 10.7% | [5] 9% | [6] -2.6%

CNCC(OCCc1ccccc1)c1ccc(O)c(O)c1 (stereo unspecified)
inactive: [1] 5.85% | [2] -1.9% | [3] 36% | [4] -0.95% | [5] -12.6% | [6] 21.4%

Cc1ccccc1C(=O)c1cc(O)ccc1O
inactive: [1] -11.2% | [2] -10.1% | [3] -1.25% | [4] -8% | [5] -16.3% | [6] -5.2%

CCC(=O)Nc1ccc(F)cc1
inactive: [1] -4.65% | [2] 1.45% | [3] -0.45% | [4] -27.4% | [5] -10.9% | [6] 4.3%
